These results are taken from PubChem BioAssay (NCI).

This is part of a sample that, as a whole, favours compounds with a hit. Of some 83,000 tested, about 20% had one in any assay.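 Note: values are percent growth. 100 is the growth of untreated cells, values between 100 and 0 indicate rising inhibition; between -100 and 0 indicates cell death.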 Unmarked numbers belong to inactive results. The source made the active and inactive calls. Rule for the calls: active = growth percent below 10; inactive = the rest.

What all share (assay): NCI-60 one-dose screen, 48 h (100 = growth as untreated, 0 = no growth, -100 = all killed)
For one experiment, the system named is HT29 colon. As to conditions: 10 µM unless noted.
The next experiment has as its system SNB-75 CNS. As to conditions: 10 µM unless noted.
A further experiment relates to SNB-19 CNS. The conditions noted are these: 10 µM unless noted.
For another experiment, the system named is U251 CNS. As to conditions: 10 µM unless noted.
Another experiment deals with PC-3 prostate. As to conditions: 10 µM unless noted.
Another experiment concerns SK-MEL-5 melanoma. The conditions noted are these: 10 µM unless noted.
Another experiment relates to UACC-62 melanoma. The conditions noted are these: 10 µM unless noted.
The test system of another experiment is LOX IMVI melanoma. The conditions noted are these: 10 µM unless noted.
For the next experiment, the system named is SK-MEL-28 melanoma. The conditions noted are these: 10 µM.
In a further experiment the test system is SK-MEL-2 melanoma. As to conditions: 10 µM unless noted.
A further experiment concerns SN12C renal. The conditions noted are these: 10 µM unless noted.
Another experiment concerns UO-31 renal. The conditions noted are these: 10 µM unless noted.
Another experiment has as its system TK-10 renal. As to conditions: 10 µM unless noted.
The test system of a further experiment is ACHN renal. As to conditions: 10 µM unless noted.
The next experiment concerns CAKI-1 renal. The conditions noted are these: 10 µM unless noted.
The test system of a further experiment is A498 renal. The conditions noted are these: 10 µM unless noted.
Another experiment has as its system CCRF-CEM leukemia. As to conditions: 10 µM unless noted.
The next experiment concerns MOLT-4 leukemia. The conditions noted are these: 10 µM unless noted.
A further experiment relates to SR leukemia. The conditions noted are these: 10 µM unless noted.

For `COc1ccc(C2c3ccc4ccccc4c3Oc3ncn(CCCn4ccnc4)c(=N)c32)cc1OC` (configuration not stated), the growth with HT29 colon is 20.7%; in the experiment with SNB-75 CNS it was 84.4%; in the experiment on SNB-19 CNS, 79.2%; with U251 CNS it was 61%; with PC-3 prostate it was 52.6%; in the experiment with SK-MEL-5 melanoma, 63.7%. Also, the growth with UACC-62 melanoma was 69.1%; in the experiment with LOX IMVI melanoma, 35.9%; in the experiment on SK-MEL-28 melanoma, 68.2%; in the experiment on SK-MEL-2 melanoma, 81.4%; with SN12C renal it was 61%; in the experiment with UO-31 renal, 38%. For the same molecule, the growth in the experiment on TK-10 renal was 52.6%; in the experiment on ACHN renal it was 67.4%; in the experiment with CAKI-1 renal, 60.7%; in the experiment with A498 renal, 40.3%; in the experiment with CCRF-CEM leukemia, 42.1%; in the experiment on MOLT-4 leukemia, 61.9%. In addition, the growth in the experiment on SR leukemia is 26.9%.
In the case of `CCOC(=O)c1ccc2[nH]c(-c3ccccc3)cc(=O)c2c1`, the growth in the experiment on HT29 colon is 103%; with SNB-75 CNS it was 72.3%; in the experiment with SNB-19 CNS, 94.9%; in the experiment with U251 CNS, 97.2%; in the experiment with PC-3 prostate, 89.1%; with SK-MEL-5 melanoma it was 103%. Further, the growth is 101% in the experiment with UACC-62 melanoma; 98.2% with LOX IMVI melanoma; 109% with SK-MEL-28 melanoma; 105% in the experiment on SK-MEL-2 melanoma; 98.2% in the experiment with SN12C renal; 97.1% in the experiment on UO-31 renal. In addition, the growth in the experiment with TK-10 renal was 112%; in the experiment on ACHN renal, 97.5%; in the experiment with CAKI-1 renal, 98.5%; in the experiment on A498 renal it was 94.4%; in the experiment on CCRF-CEM leukemia, 89.7%; in the experiment with MOLT-4 leukemia, 94%. In addition, in the experiment with SR leukemia, the growth was 96%.
Consider `COc1ccc(-n2c(C(O)c3ccccc3)nn(CN3CCOCC3)c2=S)cc1` (configuration not stated), for which the growth in the experiment with HT29 colon was 109%; in the experiment with SNB-75 CNS, 87.4%; in the experiment with SNB-19 CNS, 92.7%; in the experiment with U251 CNS, 95.2%; in the experiment with PC-3 prostate, 101%; with SK-MEL-5 melanoma, 112%. Moreover, the growth in the experiment with UACC-62 melanoma is 95.8%; in the experiment on LOX IMVI melanoma, 95.4%; in the experiment with SK-MEL-28 melanoma, 89.2%; with SK-MEL-2 melanoma, 95.2%; in the experiment with SN12C renal, 91%; with UO-31 renal it was 77.5%. Besides, the growth in the experiment on TK-10 renal is 119%; with ACHN renal, 88.6%; in the experiment on CAKI-1 renal it was 97%; in the experiment on A498 renal, 115%; in the experiment on CCRF-CEM leukemia, 96.6%; with MOLT-4 leukemia it was 123%. For the same molecule, the growth with SR leukemia is 193%.
On to `CCOC(=O)c1cnc2ccc(Cl)cc2c1NCCCN(C)C`, for which the growth in the experiment with HT29 colon was 27.3%; with SNB-75 CNS, 35.6%; in the experiment on SNB-19 CNS, 24.5%; with U251 CNS, 8.33% (active); with PC-3 prostate, 25.7%; in the experiment on SK-MEL-5 melanoma it was -50.8% (active). Also, the growth with UACC-62 melanoma is -15.6% (active); in the experiment on LOX IMVI melanoma, 1.24% (active); with SK-MEL-28 melanoma, 50.1%; in the experiment with SK-MEL-2 melanoma, -0.411% (active); with SN12C renal, 18.1%; in the experiment with UO-31 renal, -22.8% (active). Also, the growth in the experiment on TK-10 renal is 33.8%; in the experiment on ACHN renal it was 18.3%; with CAKI-1 renal, -4.21% (active); with A498 renal, 31%; in the experiment on CCRF-CEM leukemia it was -4.96% (active); in the experiment with MOLT-4 leukemia it was -5.58% (active). Moreover, the growth in the experiment on SR leukemia was -5.95% (active).
`CCCCNc1nc(NC(C)(C)C)nc(NC(C)(C)C)n1`: the growth in the experiment with HT29 colon was 15.2%; in the experiment with SNB-75 CNS, 59.8%; in the experiment with SNB-19 CNS it was 63.7%; in the experiment with U251 CNS, 38%; with PC-3 prostate, 58.6%; in the experiment on SK-MEL-5 melanoma it was 50.7%. Further, the growth was 55.3% in the experiment on UACC-62 melanoma; 56.8% with LOX IMVI melanoma; 61.4% in the experiment with SK-MEL-28 melanoma; 64.1% with SK-MEL-2 melanoma; 56.1% with SN12C renal; 37.4% with UO-31 renal. Besides, the growth is 55.9% with TK-10 renal; 62.9% in the experiment with ACHN renal; 51.3% in the experiment on CAKI-1 renal; 45.4% with A498 renal; 42.4% in the experiment on CCRF-CEM leukemia; 39.1% in the experiment with MOLT-4 leukemia. Moreover, the growth in the experiment with SR leukemia is 33.6%.
As to `Cn1c(=O)n(C)c2cc(CNCCNc3ccnc4cc(Cl)ccc34)ccc21`, the growth was 6.95% (active) with HT29 colon; 69.6% with SNB-75 CNS; 89% in the experiment on SNB-19 CNS; 51.5% with U251 CNS; 64.2% with PC-3 prostate; 72.3% with SK-MEL-5 melanoma. In addition, the growth with UACC-62 melanoma is -46.8% (active); in the experiment on LOX IMVI melanoma, 9.85% (active); in the experiment on SK-MEL-28 melanoma it was -36.1% (active); with SK-MEL-2 melanoma, 65.7%; in the experiment with SN12C renal, 63.3%; with UO-31 renal it was 36.9%. For the same molecule, the growth in the experiment on TK-10 renal was 62.3%; in the experiment on ACHN renal, 4.21% (active); in the experiment on CAKI-1 renal, 66.2%; in the experiment with A498 renal, 72.3%; with CCRF-CEM leukemia, 58.5%; in the experiment with MOLT-4 leukemia, 61.1%. Besides, the growth in the experiment on SR leukemia was 3.33% (active).
Regarding `O=[N+]([O-])c1cc2c(ccc3occc32)o1`, the growth in the experiment with HT29 colon was 11.8%; in the experiment with SNB-75 CNS, 31.7%; in the experiment with SNB-19 CNS, 49.4%; with U251 CNS, 48.7%; with PC-3 prostate, 66.7%; in the experiment with SK-MEL-5 melanoma, -77% (active). The growth in the experiment on UACC-62 melanoma is 20.5%; in the experiment with LOX IMVI melanoma it was -36.3% (active); in the experiment on SK-MEL-28 melanoma it was -63.5% (active); in the experiment on SK-MEL-2 melanoma, -46% (active); with SN12C renal, 32.4%; with UO-31 renal, 23.4%. The growth in the experiment with TK-10 renal was 35.7%; in the experiment on ACHN renal it was 4.13% (active); in the experiment with CAKI-1 renal, -19.7% (active); in the experiment with A498 renal, -5.92% (active); in the experiment on CCRF-CEM leukemia it was 9.79% (active); with MOLT-4 leukemia, 17.1%. In the experiment with SR leukemia, the growth is 10.9%.
Regarding `O=C(NC1C(O)OC(CO)C(O)C1O)NS(=O)(=O)c1ccc(Cl)cc1` (configuration not stated), the growth in the experiment on HT29 colon was 93.2%; in the experiment with SNB-75 CNS, 94%; in the experiment with SNB-19 CNS, 101%; with U251 CNS, 103%; in the experiment on PC-3 prostate it was 94.5%; in the experiment on SK-MEL-5 melanoma it was 104%. Also, the growth in the experiment with UACC-62 melanoma is 94.8%; in the experiment on LOX IMVI melanoma, 101%; in the experiment on SK-MEL-28 melanoma it was 105%; with SK-MEL-2 melanoma, 101%; with SN12C renal, 98.1%; in the experiment on UO-31 renal, 77.1%. In addition, the growth is 110% in the experiment on TK-10 renal; 102% with ACHN renal; 94.4% in the experiment with CAKI-1 renal; 95.2% in the experiment on A498 renal; 99.1% in the experiment on CCRF-CEM leukemia; 102% in the experiment on MOLT-4 leukemia. The growth with SR leukemia is 100%.
